Our source for the outcome and AC50 values is PubChem BioAssay (EPA / NIEHS).

SMILES strings stand for the structures. Records with an inconclusive call do not appear. The source made the active and inactive calls. Rule for the calls, unless noted: active = hit-call score of the fitted dose curve at least 0.9, where 1 is the maximum; inconclusive = response in the unintended direction; inactive = score below 0.9.

Assay [1] deals with human Matrix Metalloproteinase-2 (MMP2), MMP2 (gene 4313) (UniProt P08253). As to the kind of experiment: NVS_ENZ_hMMP2: NovaScreen (NVS) Enzymatic Assay for human Matrix Metalloproteinase-2 (MMP2) (AID 2283184). An outline of the steps: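 Compounds first screened in duplicate at a single 25 uM, with actives followed up in concentration series. Recombinant human MMP2 cleaves a fluorogenic substrate; fluorescence taken at 1 h, inhibition fitted relative to DMSO.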

In assay [2] the target is Estrogen receptor (Homo sapiens) (UniProt P03372). As to the kind of experiment: CCTE_Deisenroth_AIME_384WELL_LUC_Active: CCTE's 384-well Estrogen Receptor Transactivation Assay with AIME metabolic competence (ERTA luciferase; metabolism positive), Deisenroth Lab (AID 2284030). In a few lines: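 Chemicals (10-point, 0.002-200 uM) were first incubated 2 hours with alginate-immobilized induced male Sprague Dawley rat liver S9. The conditioned medium was then applied to VM7Luc4E2 cells for 24 hours, with ER luciferase induction read by luminescence relative to 17beta-estradiol.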

Assay [3] shares this target. As to the kind of experiment: CCTE_Deisenroth_AIME_384WELL_LUC_Inactive: CCTE's 384-well Estrogen Receptor Transactivation Assay without AIME metabolic competence (ERTA luciferase; metabolism negative), Deisenroth Lab (AID 2284038).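 Note: VM7Luc4E2 breast cells given medium preincubated 2 h with S9-free microspheres; hits raise estrogen receptor luciferase signal so potencies reflect agonists.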 In a few lines: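 Metabolism-negative mode: AIME lids stamped in alginate-water, no hepatic S9. 2 h chemical incubation → medium onto VM7Luc4E2 ERTA, 24 h. Readout luciferase luminescence; gain-of-signal fit vs 17beta-estradiol. Conc. 0.002 - 200 uM.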

Assay [4] shares this target. As to the kind of experiment: CCTE_Deisenroth_AIME_384WELL_LUC_Shift: CCTE's 384-well Estrogen Receptor Transactivation Assay with AIME metabolic competence data shift (ERTA luciferase; difference in metabolism positive and negative), Deisenroth Lab (AID 2284041; active = hit-call score of the fitted dose curve at least 0.9, where 1 is the maximum; inactive = score below 0.9;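 note: shift is response with S9 minus without S9 so positive means metabolism raised ER signal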). An outline of the steps: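 Chemicals (0.002–200 uM, 10 points) pre-incubated 2 h with alginate-encapsulated induced male Sprague Dawley rat liver S9 or S9-free, then medium applied 24 h to VM7Luc4E2 cells; luciferase. Endpoint is per-concentration difference, S9-positive minus negative.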

A short description of assay [5]: CCTE_Shafer_MEA_dev_correlation_coefficient_mean: CCTE's Neural Network Formation Assay for Mean Correlation Coefficient, Shafer Lab (AID 2284093; active = hit-call score of the fitted dose curve at least 0.9, where 1 is the maximum; inactive = score below 0.9). An outline of the steps:
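Rat cortical cultures, 1.5 x 10^5 cells/well, dosed from day 0 for 12 days. Spontaneous spikes recorded DIV 5/7/9/12; electrode-pair correlation coefficients averaged, AUC taken. Fit in loss direction vs DMSO.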

Assay [6] deals with human Neurokinin, NK2 Receptor, TACR2 (gene 6865) (UniProt P21452). As to the kind of experiment: NVS_GPCR_hNK2: NovaScreen (NVS) G Protein-Coupled Receptor Assay for human Neurokinin, NK2 Receptor (AID 2283278).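 Note: actives reduce bound radioligand signal relative to DMSO baseline.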 In a few lines:
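CHO-derived membrane protein, radioligand displacement, filter scintillation read at 4 h post-dose. Single-point 25 uM in duplicate, then concentration series for actives; DMSO as negative control.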

The target of assay [7] is human Opioid Receptor Mu (Opiate Mu), OPRM1 (gene 4988) (UniProt P35372). As to the kind of experiment: NVS_GPCR_hOpiate_mu: NovaScreen (NVS) G Protein-Coupled Receptor Assay for human Opioid Receptor Mu (Opiate Mu) (AID 2283290).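 Note: hits lower bound tracer signal versus DMSO meaning displacement of the ligand.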 An outline of the steps: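 Cell-free radioligand binding to membranes from CHO cells expressing the receptor; bound tracer measured by filter-based scintillation counting 2.5 hours after dosing. Loss of signal versus DMSO baseline reflects displacement; primary screen at 25 uM in duplicate, actives followed up in concentration series.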

Assay [8] can be described thus: TAMU_HCS_1.5hr_SingleDonor1434_Cytotoxicity: Cytotoxicity Assessment using High-content Screening (HCS) Fluorescent Imaging for the Texas A&M University (TAMU) 1.5-hr Human Induced Pluripotent Stem Cell (iPSC)-derived Cardiotoxicity Assay (AID 2284234). In a few lines: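 Nuclear counts from Hoechst 33342 imaging define cytotoxicity here, with EC10 (10% cell-count loss relative to DMSO) as point of departure. iPSC cardiomyocytes received 0.2-100 uM test chemical in 0.5% DMSO for 1.5 h at 37 C.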

Assay [9] addresses rat CYP2A1, Cyp2a1 (gene 24894) (UniProt P11711). As to the kind of experiment: NVS_ADME_rCYP2A1: NovaScreen (NVS) CYP450-related Enzyme Activity (ADME) Assay for rat CYP2A1 (AID 2283114; active = hit-call score of the fitted dose curve at least 0.9, where 1 is the maximum; inactive = score below 0.9). An outline of the steps: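 Cell-free fluorescence enzyme-activity read on recombinant rat CYP2A1, taken 0.75 h post-dosing. Compounds were screened in duplicate at 10 uM, then hits tested in concentration series (max 20 uM); inhibition scored relative to acetonitrile baseline.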

Assay [10] has as its target rat Monoamine Oxidase, MAO-B, Central (MAOBC), Maob (gene 25750) (UniProt P19643). As to the kind of experiment: NVS_ENZ_rMAOBC: NovaScreen (NVS) Enzymatic Assay for rat Monoamine Oxidase, MAO-B, Central (MAOBC) (AID 2283238). In a few lines: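 Cell-free radiometric assay, rat brain lysate. Read-out: scintillation counts, 1.17 h post-dosing. Screen 25 uM in duplicate; actives (e.g. ≥30% inhibition) then singleton concentration-response, max 50 uM. Activity loss fitted relative to DMSO.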

Assay [11] concerns the target human Thromboxane A2 Receptor (TXA2), TBXA2R (gene 6915) (UniProt P21731). As to the kind of experiment: NVS_GPCR_hTXA2: NovaScreen (NVS) G Protein-Coupled Receptor Assay for human Thromboxane A2 Receptor (TXA2) (AID 2283282).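 Note: actives reduce bound radioligand signal relative to DMSO baseline.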 In a few lines: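 Cell-free radioligand binding with human platelet-derived receptor; 1 h after dosing, filter-based scintillation counting, loss of signal vs DMSO. Primary screen in duplicate at 25 uM.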

Assay [12] relates to Thyroperoxidase (TPO), gene 445522. As to the kind of experiment: CCTE_Simmons_GUA_TPO: CCTE's Guaiacol Assay for Thyroperoxidase (TPO) Inhibition, Simmons Lab (AID 2283750). An outline of the steps: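 Porcine thyroid microsomes (25 ug) in 200mM potassium phosphate, preincubated 30 s at 37C with compound (8 concentrations, 5 nM–87.5 uM) and 35mM guaiacol; 1mM H2O2 starts reaction. Absorbance change at 450nm over first 80 s; loss of signal versus DMSO, three replicates.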

Chain of Estrogen receptor (Homo sapiens) (P03372 whole entry, looked up): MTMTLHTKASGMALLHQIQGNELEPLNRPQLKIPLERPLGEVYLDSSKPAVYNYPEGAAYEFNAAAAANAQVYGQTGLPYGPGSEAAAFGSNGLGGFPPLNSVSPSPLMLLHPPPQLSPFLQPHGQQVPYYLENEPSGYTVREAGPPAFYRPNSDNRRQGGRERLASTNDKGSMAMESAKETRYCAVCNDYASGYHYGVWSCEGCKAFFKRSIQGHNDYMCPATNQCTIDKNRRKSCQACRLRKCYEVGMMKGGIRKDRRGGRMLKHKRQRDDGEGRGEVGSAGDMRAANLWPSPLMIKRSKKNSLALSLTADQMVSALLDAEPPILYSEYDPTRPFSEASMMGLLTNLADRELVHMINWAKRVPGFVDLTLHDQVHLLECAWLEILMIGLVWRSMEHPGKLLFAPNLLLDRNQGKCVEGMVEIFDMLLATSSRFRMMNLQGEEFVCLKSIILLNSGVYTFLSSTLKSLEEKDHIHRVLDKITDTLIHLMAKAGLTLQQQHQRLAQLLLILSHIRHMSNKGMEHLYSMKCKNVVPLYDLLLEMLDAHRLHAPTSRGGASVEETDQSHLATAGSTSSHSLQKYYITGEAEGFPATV
Chain of rat CYP2A1, Cyp2a1 (gene 24894) (P11711 whole entry, looked up): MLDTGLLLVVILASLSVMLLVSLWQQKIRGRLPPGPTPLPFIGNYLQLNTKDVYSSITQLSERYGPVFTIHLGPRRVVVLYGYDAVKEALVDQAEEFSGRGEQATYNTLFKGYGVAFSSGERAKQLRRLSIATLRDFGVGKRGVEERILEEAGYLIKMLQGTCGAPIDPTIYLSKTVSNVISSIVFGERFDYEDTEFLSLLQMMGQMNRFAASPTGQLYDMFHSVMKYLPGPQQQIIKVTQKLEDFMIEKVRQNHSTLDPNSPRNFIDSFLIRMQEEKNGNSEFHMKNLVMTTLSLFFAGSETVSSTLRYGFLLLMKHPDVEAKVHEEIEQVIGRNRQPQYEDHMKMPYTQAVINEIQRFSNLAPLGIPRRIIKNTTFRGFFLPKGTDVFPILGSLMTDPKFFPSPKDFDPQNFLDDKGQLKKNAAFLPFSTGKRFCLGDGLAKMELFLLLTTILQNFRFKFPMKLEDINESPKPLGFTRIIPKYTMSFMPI
Chain of human Opioid Receptor Mu (Opiate Mu), OPRM1 (gene 4988) (P35372 whole entry, looked up): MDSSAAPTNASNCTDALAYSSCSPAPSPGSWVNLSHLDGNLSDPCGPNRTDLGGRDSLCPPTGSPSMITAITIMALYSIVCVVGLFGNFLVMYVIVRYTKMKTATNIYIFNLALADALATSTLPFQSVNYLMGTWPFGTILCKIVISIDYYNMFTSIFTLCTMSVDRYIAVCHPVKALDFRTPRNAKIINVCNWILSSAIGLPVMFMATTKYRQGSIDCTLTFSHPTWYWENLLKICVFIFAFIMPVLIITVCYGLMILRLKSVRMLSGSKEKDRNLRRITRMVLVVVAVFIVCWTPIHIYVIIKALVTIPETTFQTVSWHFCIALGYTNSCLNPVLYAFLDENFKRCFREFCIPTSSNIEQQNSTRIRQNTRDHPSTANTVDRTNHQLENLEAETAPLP
Chain of human Matrix Metalloproteinase-2 (MMP2), MMP2 (gene 4313) (P08253 whole entry, looked up): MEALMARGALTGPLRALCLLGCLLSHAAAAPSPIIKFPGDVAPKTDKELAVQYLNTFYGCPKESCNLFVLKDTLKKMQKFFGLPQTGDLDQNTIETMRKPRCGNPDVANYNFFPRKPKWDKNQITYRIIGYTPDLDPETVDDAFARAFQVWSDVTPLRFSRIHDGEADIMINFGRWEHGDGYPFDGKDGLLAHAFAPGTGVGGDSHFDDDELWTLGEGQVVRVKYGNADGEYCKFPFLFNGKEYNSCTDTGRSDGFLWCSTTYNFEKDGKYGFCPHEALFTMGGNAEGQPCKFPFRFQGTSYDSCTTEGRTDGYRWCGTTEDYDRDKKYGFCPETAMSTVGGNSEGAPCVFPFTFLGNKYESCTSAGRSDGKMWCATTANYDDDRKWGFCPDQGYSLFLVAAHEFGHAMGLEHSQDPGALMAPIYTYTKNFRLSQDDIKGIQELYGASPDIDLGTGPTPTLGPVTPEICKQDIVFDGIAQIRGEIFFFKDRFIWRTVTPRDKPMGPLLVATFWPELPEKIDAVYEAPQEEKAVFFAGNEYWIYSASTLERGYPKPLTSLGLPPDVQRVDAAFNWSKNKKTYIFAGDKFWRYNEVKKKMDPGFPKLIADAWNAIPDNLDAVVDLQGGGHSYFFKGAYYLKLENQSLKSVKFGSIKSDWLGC
Chain of human Thromboxane A2 Receptor (TXA2), TBXA2R (gene 6915) (P21731 whole entry, looked up): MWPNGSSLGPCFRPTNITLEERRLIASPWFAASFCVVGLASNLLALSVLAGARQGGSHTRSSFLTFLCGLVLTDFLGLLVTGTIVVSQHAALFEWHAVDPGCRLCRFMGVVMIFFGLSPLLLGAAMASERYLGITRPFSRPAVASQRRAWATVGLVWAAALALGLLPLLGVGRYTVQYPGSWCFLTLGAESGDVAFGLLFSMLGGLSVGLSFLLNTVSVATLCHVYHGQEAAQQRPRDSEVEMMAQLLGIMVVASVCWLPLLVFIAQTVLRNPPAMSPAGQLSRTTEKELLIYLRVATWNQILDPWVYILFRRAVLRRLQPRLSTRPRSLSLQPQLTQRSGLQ
Chain of rat Monoamine Oxidase, MAO-B, Central (MAOBC), Maob (gene 25750) (P19643 whole entry, looked up): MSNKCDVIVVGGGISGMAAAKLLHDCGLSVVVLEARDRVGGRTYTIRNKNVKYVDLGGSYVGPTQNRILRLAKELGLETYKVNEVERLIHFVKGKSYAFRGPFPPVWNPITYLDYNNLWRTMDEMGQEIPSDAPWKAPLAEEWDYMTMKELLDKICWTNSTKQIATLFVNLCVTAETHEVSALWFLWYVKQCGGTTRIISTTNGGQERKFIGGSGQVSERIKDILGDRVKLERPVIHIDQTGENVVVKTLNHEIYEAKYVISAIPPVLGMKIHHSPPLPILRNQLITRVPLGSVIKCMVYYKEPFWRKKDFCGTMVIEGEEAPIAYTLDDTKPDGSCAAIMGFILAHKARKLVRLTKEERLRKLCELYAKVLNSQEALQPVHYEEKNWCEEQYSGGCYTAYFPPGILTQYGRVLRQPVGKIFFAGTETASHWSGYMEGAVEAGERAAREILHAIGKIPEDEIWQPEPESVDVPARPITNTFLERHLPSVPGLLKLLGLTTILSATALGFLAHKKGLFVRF
Chain of human Neurokinin, NK2 Receptor, TACR2 (gene 6865) (P21452 whole entry, looked up): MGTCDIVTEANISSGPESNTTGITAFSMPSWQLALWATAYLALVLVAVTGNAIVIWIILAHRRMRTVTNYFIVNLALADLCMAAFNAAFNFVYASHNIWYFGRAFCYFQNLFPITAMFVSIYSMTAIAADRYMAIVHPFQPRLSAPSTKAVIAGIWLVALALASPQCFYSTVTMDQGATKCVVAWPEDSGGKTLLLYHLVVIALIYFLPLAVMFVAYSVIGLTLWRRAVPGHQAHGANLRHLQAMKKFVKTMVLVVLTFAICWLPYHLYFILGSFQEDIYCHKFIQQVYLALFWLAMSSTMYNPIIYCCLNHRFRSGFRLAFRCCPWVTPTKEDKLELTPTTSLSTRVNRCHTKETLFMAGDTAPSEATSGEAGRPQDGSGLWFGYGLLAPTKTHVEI

As to `Cc1cc(C)c(C2=C(OC(=O)CC(C)(C)C)C3(CCCC3)OC2=O)c(C)c1`, the result in assay [1], in assay [2], in assay [3] and in [4] was inactive.

Regarding `CC(C)CCCCCCCOP(=O)(Oc1ccccc1)Oc1ccccc1`, the call in [5] was inactive.

Turning to `O=C1C=CC(=O)C=C1`, the AC50 in [6] was 0.927 µM (active); in [7], 9.86 µM (active). Also, in assay [8], the molecule was called inactive.

`CC(Cc1ccc(C(C)(C)C)cc1)CN1C[C@@H](C)O[C@@H](C)C1` (some centres not stated): the AC50 is 3.26 µM (active) in assay [9] and 14.1 µM (active) in assay [10].

Consider `CC1OC(C)OC(C)O1` (configuration not stated), for which the outcome in assay [11] was inactive.

With `Nc1ccccc1`, in [12], the AC50 is 9.69 µM (active).

The term AC50 denotes the concentration giving half of the maximal activity seen.
